Most compounds without a hit are left out; they make up all but 3.9% or so of the library.
BRCA1 expr act: increases BRCA1 expression | MCF7-BRCA1-FFLuc reporter, luminescence, 48 h; response scale: scaled: vehicle 0%, 10 µM genistein 100% | Potency, µM (highest dose often 46.1 µM), for the others: at the top dose activation, usual class: activators | hit rate 1.1% among 380,000 | AID 624202; further: nearly all actives have a fitted effect of over 80% in size
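First, MCF7-BRCA1-FFLuc cells (2000/well) attach for 2 h; next, compounds are pin-added and incubated 48 h at 37 °C; finally, luciferase reagent is added and luminescence read after 15 min.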
PLK1 PBD block: blocks phosphopeptide binding to human PLK1 polo-box domain. P53350. Plk1 PBD binding of FITC phosphopeptide, fluorescence polarization. Potency, µM, without a hit: max response, negative = inhibition, actives largely listed as inhibitors. hit rate 2.8% among 360,000. AID 720504; further: series mostly up to about 57 µM; on the % scale 0 is the no-effect control and ±100 the full control effect; nearly all actives have a fitted effect of over 65% in size
VDR inh: vitamin D3 receptor (human) inhibition; P11473; Potency, µM, for inactives: max response, negative = inhibition, hits mostly inhibitors; hit rate 0.93% among 400,000; VDR-SRC2-3 peptide fluorescence polarization, 2 h; further: on the % scale 0 is the no-effect control and ±100 the full control effect
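Reagent solutions, kept cold and dark, are dispensed first; compounds are then pinned in at 23 nl, plates briefly spun, and incubated 2 h at ambient temperature. Inhibition of VDR–SRC2-3 peptide binding is read by fluorescence polarization.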
Tb PFK inh: blocks T. brucei phosphofructokinase; O15648; T. brucei PFK, ADP-Glo luminescence; Potency, µM (doses to about 57.5 µM), inactives show at the top dose activity, negative = inhibition, usual class: inhibitors; hit rate 0.17% among 330,000; AID 485367;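 further: 0% = uninhibited 1x PFK enzyme wells and -100% = no-enzyme wells; nearly all actives have a fitted effect of over 60% in size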
Target sequence (O15648 whole entry, looked up): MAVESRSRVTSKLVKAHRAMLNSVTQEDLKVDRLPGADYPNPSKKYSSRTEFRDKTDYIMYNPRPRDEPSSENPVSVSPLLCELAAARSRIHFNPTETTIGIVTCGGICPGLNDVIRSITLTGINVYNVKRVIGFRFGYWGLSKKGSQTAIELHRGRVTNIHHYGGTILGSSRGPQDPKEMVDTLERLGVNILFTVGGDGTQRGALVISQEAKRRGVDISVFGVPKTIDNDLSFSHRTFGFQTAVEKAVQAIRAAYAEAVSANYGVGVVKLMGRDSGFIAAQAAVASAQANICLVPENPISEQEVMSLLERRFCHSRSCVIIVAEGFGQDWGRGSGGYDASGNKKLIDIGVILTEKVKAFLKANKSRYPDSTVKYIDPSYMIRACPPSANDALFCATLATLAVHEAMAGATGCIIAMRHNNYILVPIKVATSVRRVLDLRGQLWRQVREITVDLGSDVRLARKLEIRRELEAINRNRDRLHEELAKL
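Luminescent ADP detection (ADP-Glo, two-step: ATP depletion then ADP-to-ATP conversion for luciferase) reported PFK activity after 45 min room-temperature reaction of 1.25 nM enzyme with 0.5 mM F6P and 0.1 mM ATP at pH 8.0.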
* marks the source's active call; other numbers are inactive results; ? = inconclusive; . = no result given. The call rests on the fitted dose curve; in most records, active means well fitted curve in the direction sought with a large enough effect; inconclusive means small, poorly fitted or top-dose-only effect, or another doubt; inactive means no such curve, though single readings can be large; an effect the other way counts as inactive or inconclusive. Potency means the concentration at half of the fitted maximal effect.

SMILES	BRCA1 expr act	PLK1 PBD block	VDR inh	Tb PFK inh
CCCN(CCC)C(=O)Cn1c(SCc2cccc(C(F)(F)F)c2)nc2cccnc21	.	.	12.7%	.
N#Cc1c[nH]n2c(NC3CCCCC3)c(-c3ccc(F)cc3)nc12	.	.	10.4%	.
COc1cccc(/C=N\NC(=O)c2sc(N)nc2C)c1OC	3.8%	26.7µM*	-7.3%	-1.5%
COc1ccc2c(c1)S/C(=C\C(=O)c1ccncc1)N2C	4.47µM*	-0.1%	8.0%	22.1%
COC(=O)c1ccc(Oc2c(Cl)cccc2[N+](=O)[O-])cc1	1.3%	21.2µM*	?	-2.0%
Cc1nc(C(=O)NNC(=O)c2ccc(Cl)cc2)cs1	-1.0%	-1.7%	3.1%	-0.1%
Cn1c(CNc2cccc(C(F)(F)F)c2)n[nH]c1=S	-6.6%	26.7µM*	-4.8%	-5.4%
O=C(CCN1C(=O)/C(=C\C=C\c2ccccc2)SC1=S)Nc1ccc(C(=O)O)cc1	?	23.8µM*	?	0.5%
COc1cc(C2/C(=C(\O)c3ccc4c(c3)CC(C)O4)C(=O)C(=O)N2CC2CCCO2)cc(OC)c1OC (stereo not given)	-1.1%	-3.0%	-6.2%	0.5%
CCn1c(Nc2ccccc2Cl)nc2ccccc21	-0.9%	26.7µM*	-1.1%	-6.3%
COc1ccc(C(=O)NNC(=O)C(=O)Nc2ccc(C)c(Cl)c2)cc1	-5.2%	26.7µM*	?	-0.3%
COc1ccc(C(=O)ON=C2C=C(C)C(=O)C(C)=C2)cc1	-25.2%	-13.6%	-10.7%	8.2%
COc1cccc(C(=O)O/N=C(\N)c2ccncc2)c1	10µM*	-2.0%	-3.7%	-0.7%
N#Cc1c(NC(=O)c2cc3nc(-c4ccc(Br)cc4)cc(C(F)(F)F)n3n2)sc2c1CCCC2	.	.	5.6%	.
Cc1ccc2c(C)nc(Nc3nc(CSc4nnc(C)s4)cc(=O)[nH]3)nc2c1	-17.4%	-4.7%	4.7%	-2.7%
CC(C)(C)c1ccc(C(=O)/C(C#N)=C/c2cccs2)cc1	32.0%	7.52µM*	-12.7%	12.4%
COc1cc(/C=C2/C(=N)N3C(=NC2=O)SN=C3S(=O)(=O)C(C)C)ccc1OC(=O)c1ccco1	-10.5%	21.2µM*	?	-4.4%
O=c1c2ccccc2oc2ncccc12	12.6µM*	-28.9%	-2.4%	20.1%
CS(=O)(=O)C1=NSC2=NC(=O)/C(=C\c3cccn3-c3ccc(Cl)cc3)C(=N)N21	-4.4%	21.2µM*	?	-28.7%
Cc1ccc(NC(=O)C2(c3ccccc3)CCOCC2)cc1	0.6%	26.7µM*	-15.4%	0.6%
Cc1cccc(Cn2c(=O)n(Cc3ccccc3)c(=O)c3sc4ccccc4c32)c1	3.0%	.	-22.1%	.
Nc1nnc(-c2cc3ccccc3oc2=O)s1	7.94µM*	-6.3%	7.7%	-15.2%
COc1ccc2c(Sc3ccccc3)c(C(=O)N3CCC(C)CC3)[nH]c2c1	.	.	1.6%	.
O=[N+]([O-])c1cccc(-c2nnc3n2CCCCC3)c1	-6.9%	-10.5%	?	6.1%
CCCCCCCCN1C(=O)[C@H](CC(=O)N2CCCC2)C[C@@]2(C(=O)OCC)CCCC=C12	-23.2%	-16.7%	.	.
SMILES	BRCA1 expr act	PLK1 PBD block	VDR inh	Tb PFK inh
CCCS(=O)(=O)Nc1cccc(-c2cn3ccc(C)cc3n2)c1	.	.	-7.9%	.
COCc1cc(C)nc2sc(C(=O)Nc3ccccc3OC)c(N)c12	15.2%	-2.8%	-3.0%	1.7%
CCNc1nc2c(c(=O)n(Cc3ccccc3)c(=O)n2C)n1Cc1ccccc1	-25.7%	6.3%	-2.6%	-0.9%
O=C(CN(Cc1cccs1)C(=O)c1csnn1)NC1CCCC1	0.0%	26.7µM*	-21.0%	-0.9%
NC(=O)c1c(NC(=O)c2cnccn2)sc2c1CCCC2	7.94µM*	-16.6%	14.9%	-1.2%
CC(=O)c1ccc(NC(=S)NCCc2cccc(Cl)c2)cc1	3.16µM*	-12.5%	4.5%	2.8%
O=C(CSc1nnc(-c2ccco2)c(-c2ccco2)n1)Nc1ccccc1	-20.2%	18.9µM*	?	?
C=C/C(C)=C/C[C@H]1C(=C)CCC2[C@](C)(C(=O)O)CCC[C@@]21C (stereo not given in full)	-4.9%	18.9µM*	-4.0%	-0.2%
CCCC1C(C#N)=C(N)Oc2n[nH]c(C(C)(C)C)c21 (stereo not given)	-14.7%	6.7µM*	?	-0.4%
CN1C[C@@H]2[C@@H]3C(=O)N(C)C(=O)[C@@H]3[C@](C)(C1=O)N2C(=O)c1ccc(Cl)c(Cl)c1	-9.5%	-2.3%	-13.0%	.
O=C(C[n+]1cccc(Cl)c1)c1ccc(O)c(O)c1	1.1%	.	.	.
CC1(C(=O)Nc2ccc(Cl)c(C(F)(F)F)c2)Cc2c(-c3ccc(C(N)=O)cc3)ccnc2O1 (stereo not given)	-20.1%	5.7%	.	.
CC1=[N+](C)c2ccc3ccccc3c2C1(C)C	-14.3%	-29.0%	44.7µM*	0.5%
Cc1cc(C(=O)COc2ncnc3sccc23)c(C)n1C1CC1	8.91µM*	-3.2%	1.8%	-0.3%
CCCNC(=O)C1(C)CCN(Cc2cc(-c3ccccc3)on2)C1 (stereo not given)	9.4%	-10.1%	.	.
CC(C)C(=O)N1CCC(n2nccc2NC(=O)CCc2ccccc2)CC1	0.0%	3.36µM*	?	2.7%
O=C(/C=C/c1ccccc1)NC(NC(=S)Nc1cccc(Cl)c1)C(Cl)(Cl)Cl (stereo not given)	-89.3%	-28.8%	11.0%	-0.7%
O=c1[nH]c2ccc(NC(=S)Nc3ccccc3)cc2[nH]1	0.9%	?	-2.2%	0.4%
O=C(C1=C(c2ccccc2)C(=O)c2ccccc2C1=O)c1ccccc1	-26.5%	-7.0%	-17.9%	-0.2%
CS(=O)(=O)N(CC(=O)NC1CCCCC1)Cc1ccc(F)cc1	0.0%	-15.8%	2.1%	-3.5%
Cc1ccc(S(=O)(=O)n2cccc2/C=C/[N+](=O)[O-])cc1	-81.7%	7.52µM*	.	.
COc1cc(/C=C2\CC/C(=C\c3cc(OC)c(O)c(OC)c3)C2=O)cc(OC)c1O	-85.6%	4.74µM*	-13.6%	-29.8%
CC(C)(C)n1cnc2cc(NCc3ccc(Br)cc3)ccc21	?	21.2µM*	?	0.1%
Cc1ccc(-c2cc(NC(=O)COc3ccc(Cl)cc3C)on2)cc1	.	.	10.2%	.
Cc1ccccc1NC(=O)CC1SC(=O)N(c2ccccc2)C1=O (stereo not given)	2.2%	10.6µM*	9.9%	4.5%
SMILES	BRCA1 expr act	PLK1 PBD block	VDR inh	Tb PFK inh
c1ccc(OCc2nc(-c3ccncc3)no2)cc1	11.2µM*	-3.7%	7.8%	-4.7%
O=c1oc2ccccc2cc1-c1nnc(NCc2ccco2)s1	4.9%	-7.2%	1.5%	-1.2%
Cc1cccc(C)c1NC(=O)Cn1c(=O)n(Cc2ccccc2)c(=O)c2c(C)c(C(=O)N(C)C)sc21	.	.	-1.3%	.
O=C(NC(=S)Nc1cccnc1Cl)c1ccco1	10µM*	26.7µM*	-0.2%	-3.6%
COC(=O)c1ccccc1NC(=S)N(C)C	-23.7%	-5.4%	7.7%	3.4%
CC(=O)c1ccc(NC(=O)Nc2cccc(Cl)c2)cc1	7.08µM*	-6.4%	-14.9%	-7.4%
O=C(CN1C(=O)COc2ccc(S(=O)(=O)N3CCCC3)cc21)NCCc1ccc(Cl)cc1	.	.	7.5%	.
O=C1NC[C@H](CCCCN2C[C@H](Cc3ccc(O)cc3)N(CCc3ccc(O)cc3)C(=O)C2=O)N(CCc2ccc(O)cc2)C1=O	29.9%	5.3%	.	.
